Test [1] addresses Nuclear receptor coactivator 1 (Homo sapiens) (UniProt Q15788). In words: NCOA1 GAL4-fusion reporter inhibition – cell-based, luminescence, quadruplicate, confirmation (AID 588820;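 active = mean inhibition above 46.68%, the untreated control wells mean plus 3 SD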;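 note: 0% = DMSO wells and 100% = gossypol 36 µM treated wells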). The settings on record: HEK293 GAL4-SRC1 luciferase reporter, at 3.6 µM, stronger effect = higher value.
A short description of test [2]: repression of VP16-driven luciferase reporter – cell-based, luminescence, high throughput, counter-screen for SRC1 inhibitor project (AID 588824). The settings on record: cell-based VP16 transactivation luciferase luminescence; at 3.6 µM; stronger effect = higher value.

Unmarked numbers belong to inactive results. The source made the active and inactive calls. Cut-off read from the data, not from the text of the source, unless noted: active = inhibition above about 25%; inactive = the rest.

Sequence of Nuclear receptor coactivator 1 (Homo sapiens) (Q15788 whole entry, looked up, the tested form may be a part): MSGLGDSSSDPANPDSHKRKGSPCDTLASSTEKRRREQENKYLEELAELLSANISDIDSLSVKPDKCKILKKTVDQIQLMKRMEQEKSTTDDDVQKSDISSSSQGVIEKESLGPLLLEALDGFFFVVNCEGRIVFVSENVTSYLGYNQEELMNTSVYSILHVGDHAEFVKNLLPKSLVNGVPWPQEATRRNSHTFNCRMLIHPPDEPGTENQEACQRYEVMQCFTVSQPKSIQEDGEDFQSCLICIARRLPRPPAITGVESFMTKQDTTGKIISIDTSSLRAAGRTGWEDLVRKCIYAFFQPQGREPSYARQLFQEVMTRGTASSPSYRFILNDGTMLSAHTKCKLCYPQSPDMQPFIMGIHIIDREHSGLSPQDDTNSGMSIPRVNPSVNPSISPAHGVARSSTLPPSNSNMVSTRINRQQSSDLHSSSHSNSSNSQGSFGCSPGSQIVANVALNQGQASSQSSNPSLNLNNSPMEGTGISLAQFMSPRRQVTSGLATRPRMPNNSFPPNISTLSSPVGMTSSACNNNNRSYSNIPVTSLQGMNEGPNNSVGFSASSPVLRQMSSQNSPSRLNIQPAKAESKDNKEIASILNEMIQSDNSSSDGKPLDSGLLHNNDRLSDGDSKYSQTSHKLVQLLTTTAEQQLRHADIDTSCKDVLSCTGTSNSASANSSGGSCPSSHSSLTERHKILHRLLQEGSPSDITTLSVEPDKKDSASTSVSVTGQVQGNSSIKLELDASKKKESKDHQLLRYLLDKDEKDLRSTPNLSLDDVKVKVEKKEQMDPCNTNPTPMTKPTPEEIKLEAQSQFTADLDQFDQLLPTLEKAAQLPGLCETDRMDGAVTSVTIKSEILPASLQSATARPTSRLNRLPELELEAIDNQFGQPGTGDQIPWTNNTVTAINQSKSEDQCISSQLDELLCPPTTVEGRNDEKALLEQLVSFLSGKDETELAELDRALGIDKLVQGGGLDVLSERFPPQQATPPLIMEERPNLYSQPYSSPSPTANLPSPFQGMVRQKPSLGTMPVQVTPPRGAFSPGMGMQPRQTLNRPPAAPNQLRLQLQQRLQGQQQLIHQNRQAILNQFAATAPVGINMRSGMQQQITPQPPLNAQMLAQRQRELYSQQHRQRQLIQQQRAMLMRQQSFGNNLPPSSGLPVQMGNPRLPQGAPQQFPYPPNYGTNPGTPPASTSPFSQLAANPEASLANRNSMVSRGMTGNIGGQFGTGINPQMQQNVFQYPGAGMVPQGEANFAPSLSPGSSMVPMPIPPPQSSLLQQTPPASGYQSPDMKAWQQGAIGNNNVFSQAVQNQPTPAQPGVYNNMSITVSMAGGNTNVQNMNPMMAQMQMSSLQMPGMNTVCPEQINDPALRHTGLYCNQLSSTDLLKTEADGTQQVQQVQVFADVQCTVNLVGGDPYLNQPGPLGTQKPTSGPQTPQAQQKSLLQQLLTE

With `Cc1nc(N/N=C/c2ccc(O)cc2O)cc(N2CCOCC2)n1`, the figures for the inhibition in test [1] and in test [2] were -26.5% and -14.6%, respectively.
Taken in the same sequence, the figures for `Nc1nc(Cl)nc2ccc(Br)cc12` were -6.1% and -0.41%.
On to `C=CCc1cccc(/C=N/NC(=O)C(C)Nc2ccc(C)cc2)c1O` (centres undefined), for which the inhibition is 6.49% in test [1] and 8.01% in test [2].
Taken in the same sequence, the figures for `Cc1ccc(N2C(N)=C(C#N)C3(C(=O)N(C)c4ccccc43)C3=C2CC(C)(C)CC3=O)cc1Cl` (centres undefined) were 3.57% and 14.7%.
Consider `CCC(C(=O)OCC(=O)Nc1cc(Cl)cc(Cl)c1)c1ccccc1` (centres undefined), for which the inhibition is -0.98% in test [1] and -3.53% in test [2].
`C=CCSc1nnc(-c2cc(C(C)(C)C)nn2Cc2ccc(F)cc2)n1C`: the figures for the inhibition in test [1] and in test [2] were 1.92% and 4.7%, respectively.
For `CCOc1cc(/C=N/Nc2nc3ccccc3[nH]2)cc(Br)c1OCC(=O)N(C)C`, the inhibition is -9.77% in test [1] and -3.09% in test [2].
As for `O=C1NC2(CCN(Cc3ccccc3)CC2)Oc2ccccc21`, the inhibition in test [1] is -21.7%; in test [2], -3.3%.
Consider `C=C1C(=O)O[C@@]23[C@H]1CC[C@@H](C)[C@@H]2CC[C@@]1(C)O[C@@H]31`, for which the inhibition in test [1] is 1.63%; in test [2], 7.69%.
Take `O=C1CC2(CCCC2)CC(=O)N1CCCCN1CCN(c2ncccn2)CC1`: the inhibition in test [1] is 0.34%; in test [2] it was 2.87%.
Take `Cc1ccc2nc(C)c3c(c2c1)N(c1ccc(F)cc1)CC3`: the inhibition in test [1] is 16.4%; in test [2], 30.5% (active).
With `O=C(NCCC(=O)N1CCCC(C(F)(F)F)C1)c1ccc(Br)cc1` (centres undefined), the results for the inhibition in test [1] and in test [2] were -7.52% and -9.82%, respectively.
Take `CCN(Cc1ccncc1)C(=O)CC1C(=O)NCCN1Cc1ccc(F)c(F)c1` (centres undefined): the inhibition in test [1] was 30.1%; in test [2], 17%.
Turning to `CCc1ccc(NC(=O)C2CCN(S(=O)(=O)c3ccc4c(c3)CC(C)N4C(C)=O)CC2)cc1` (centres undefined), the inhibition in test [1] was -7.12%; in test [2], 12.7%.
`Cc1oc(-c2ccc(Cl)cc2)nc1CS(=O)CC(=O)NCCCN1CCN(Cc2ccccc2)CC1` (centres undefined): the figures for the inhibition in test [1] and in test [2] were -11% and 27.4% (active), respectively.
Taken in the same sequence, the figures for `CN(Cc1ccc(F)cc1)C(=O)c1cccc(S(=O)(=O)N2CCN(c3ccccc3)CC2)c1` were -0.46% and 15%.
With `COc1cc(NC(=O)c2cccc3c(-c4cnn(C)c4)coc23)cc(OC)c1OC`, the inhibition in test [1] was -26.3%; in test [2] it was -0.35%.
`COc1ccc(C(=O)NNC(=O)C(=O)N2CCCCC2)cc1OC`: the values for the inhibition in test [1] and in test [2] were -5.24% and -0.82%, respectively.
As for `NS(=O)(=O)c1ccc(CCNC(=O)c2ccc(C#CC3(O)CCCCC3)cc2)cc1`, the inhibition is -44% in test [1] and -3.61% in test [2].
For `CCN(CC)c1ccc(/C=N/Nc2nc3ccccc3[nH]2)c(O)c1`, in that order: -7.34% and 3.82%.
For `CCOc1ccc(-c2nnc3ccc(SCC(=O)NCc4ccco4)nn23)cc1`, the inhibition in test [1] was -6.9%; in test [2], -3.63%.
On to `Cc1nn(-c2ccccc2)c(C)c1NC(=O)COC(=O)C1CC(=O)N(CCc2ccccc2)C1` (centres undefined), for which the inhibition in test [1] is -14.4%; in test [2] it was 2.89%.
Turning to `CCN(C(=S)NC(=O)C1CC1)c1ccccc1`, the results for the inhibition in test [1] and in test [2] were -8.52% and -4.48%, respectively.
With `Cc1c(O)ccc(/C(Cc2ccc3ccccc3n2)=N\N)c1O`, the results for the inhibition in test [1] and in test [2] were -105% and -61.3%, respectively.
On to `Cc1ccc(NC(=O)CN(C(=O)N2CCN(C)CC2)S(=O)(=O)c2ccc(C)cc2)cc1`, for which the inhibition in test [1] was -4.36%; in test [2], -2.41%.
As for `O=S(=O)(c1cccc(C(F)(F)F)c1)N1c2ccccc2-n2cccc2C1c1cccnc1` (centres undefined), the values for the inhibition in test [1] and in test [2] were 12.9% and 17.7%, respectively.
For `COc1ccc(-c2nnc(NC(=O)CSc3ccccc3)s2)cc1OC`, the inhibition in test [1] was 1.2%; in test [2], -8.89%.
In the case of `Cc1ccccc1-n1nc(C)c2c1N=C1C(Cl)=CC(Cl)=CN1C2c1ccc(C(=O)O)cc1` (centres undefined), the values for the inhibition in test [1] and in test [2] were -9.32% and -14.1%, respectively.
For `COc1ccccc1NC(=O)c1cc(S(=O)(=O)NC2CCCC2)ccc1F`, in that order: 3.42% and 5.69%.
With `Cc1cccnc1NC(=O)c1cccc(S(=O)(=O)NCc2ccccc2)c1`, the values for the inhibition in test [1] and in test [2] were -10.8% and 3%, respectively.
In the case of `CCOC(=O)C1CCN(S(=O)(=O)c2ccc3c(c2)CC(C)N3C(=O)C2CC2)CC1` (centres undefined), the inhibition in test [1] is -22.1%; in test [2], 3.71%.
As to `CCOC(=O)c1ccc(S(=O)(=O)N2CCN(C(C)=O)CC2)cc1`, the inhibition was -14.4% in test [1] and -6.09% in test [2].

Values taken from PubChem BioAssay.
